Residue numbers refer to the chain shown, from its start.

Holding throughout (test): PBM; 200 nM protein, PBS
Settings in all cases: dsDNA, one strand shown

Assay [1] addresses NKX2-5 (Homo sapiens, UniProt P52952 125-210, R139K).
Assay [2] deals with T1, NKX2-4 (Homo sapiens, UniProt Q9H2Z4 175-261, P217L).
T1 sequence: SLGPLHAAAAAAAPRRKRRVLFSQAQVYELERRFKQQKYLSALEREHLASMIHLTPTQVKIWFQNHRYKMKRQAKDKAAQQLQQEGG

Assay [3] has as its target T2, NKX2-4 (Homo sapiens, UniProt Q9H2Z4 175-261, T231S).
T2 sequence: T1 sequence with L43P, T57S

Assay [4] concerns the target T3, NKX2-4 (Homo sapiens, UniProt Q9H2Z4 175-261).
T3 sequence: T1 sequence with L43P

The target of assay [5] is T4, NKX2-6 (Homo sapiens, UniProt A6NCS4 118-204, R150C).
T4 sequence: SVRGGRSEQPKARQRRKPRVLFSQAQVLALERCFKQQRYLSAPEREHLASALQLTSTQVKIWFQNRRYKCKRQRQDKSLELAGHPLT

For assay [6], the target named is T5, NKX2-6 (Homo sapiens, UniProt A6NCS4 118-204).
T5 sequence: T4 sequence with C33R

Assay [7] deals with T6, NKX2-4 (Homo sapiens, UniProt Q9H2Z4 175-261, R246Q).
T6 sequence: T1 sequence with L43P, R72Q

Assay [8] concerns the target T7, NKX2-6 (Homo sapiens, UniProt A6NCS4 118-204, F151L).
T7 sequence: T4 sequence with C33R, F34L

Assay [9] addresses NKX3-2 (Homo sapiens, UniProt P78367 192-278, P234S).
Assay [10] deals with NKX2-5 (Homo sapiens, UniProt P52952 125-210).
The target of assay [11] is NKX3-2 (Homo sapiens, UniProt P78367 192-278).
Assay [12] addresses T8, VENTX (Homo sapiens, UniProt O95231 78-163, R121Q).
T8 sequence: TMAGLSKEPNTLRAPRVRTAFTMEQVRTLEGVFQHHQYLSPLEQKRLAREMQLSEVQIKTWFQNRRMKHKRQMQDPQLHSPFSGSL

In assay [13] the target is T9, VENTX (Homo sapiens, UniProt O95231 78-163, Y115F).
T9 sequence: T8 sequence with Y38F, Q44R

The target in assay [14] is ALX1 (Homo sapiens, UniProt Q15699 118-204, L144V).
The target in assay [15] is ALX1 (Homo sapiens, UniProt Q15699 118-204, L144R).
The target in assay [16] is ALX1 (Homo sapiens, UniProt Q15699 118-204).
For a further assay, the target named is HOXB9 (Homo sapiens, UniProt P17482 171-250, R186Q).
Chain of HOXB9 (P17482 171-250 R186Q): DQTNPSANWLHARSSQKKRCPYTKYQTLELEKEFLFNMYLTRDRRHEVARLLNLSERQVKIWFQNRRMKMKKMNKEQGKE

Chain of NKX3-2 (Homo sapiens, UniProt P78367 192-278) (P78367 192-278): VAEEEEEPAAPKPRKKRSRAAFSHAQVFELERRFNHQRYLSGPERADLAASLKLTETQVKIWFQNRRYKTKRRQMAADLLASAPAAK
Chain of NKX3-2 (Homo sapiens, UniProt P78367 192-278, P234S) (P78367 192-278 P234S): as the sequence (P78367 192-278) above, with P43S counted along it
Chain of NKX2-5 (Homo sapiens, UniProt P52952 125-210) (P52952 125-210): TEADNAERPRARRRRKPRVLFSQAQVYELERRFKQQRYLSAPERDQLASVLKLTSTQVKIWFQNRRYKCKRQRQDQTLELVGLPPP
Chain of NKX2-5 (Homo sapiens, UniProt P52952 125-210, R139K) (P52952 125-210 R139K): as the sequence (P52952 125-210) above, with R15K counted along it
Chain of ALX1 (Homo sapiens, UniProt Q15699 118-204, L144V) (Q15699 118-204 L144V): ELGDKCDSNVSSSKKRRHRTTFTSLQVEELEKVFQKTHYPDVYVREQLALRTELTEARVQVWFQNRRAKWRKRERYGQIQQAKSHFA
Chain of ALX1 (Homo sapiens, UniProt Q15699 118-204) (Q15699 118-204): as the sequence (Q15699 118-204 L144V) above, with V27L counted along it
Chain of ALX1 (Homo sapiens, UniProt Q15699 118-204, L144R) (Q15699 118-204 L144R): as the sequence (Q15699 118-204 L144V) above, with V27R counted along it

Consider CCACTTGA, for which the binding signal was 13.4 upbm affinity estimate (log intensity, higher = more binding, comparable within an allelic series) with NKX2-5 [1]; 12.9 upbm affinity estimate (log intensity, higher = more binding, comparable within an allelic series) with NKX2-4 [2]; 13.3 upbm affinity estimate (log intensity, higher = more binding, comparable within an allelic series) with NKX2-4 [3]; 12.8 upbm affinity estimate (log intensity, higher = more binding, comparable within an allelic series) with NKX2-4 [4]; 12.3 upbm affinity estimate (log intensity, higher = more binding, comparable within an allelic series) with NKX2-6 [5]; 13.9 upbm affinity estimate (log intensity, higher = more binding, comparable within an allelic series) with NKX2-6 [6]. Also, the binding signal with NKX2-4 [7] is 13.5 upbm affinity estimate (log intensity, higher = more binding, comparable within an allelic series); with NKX2-6 [8] it was 11.5 upbm affinity estimate (log intensity, higher = more binding, comparable within an allelic series); in the assay with NKX3-2 [9], 12.5 upbm affinity estimate (log intensity, higher = more binding, comparable within an allelic series); with NKX2-5 [10], 13.2 upbm affinity estimate (log intensity, higher = more binding, comparable within an allelic series); with NKX3-2 [11], 12.6 upbm affinity estimate (log intensity, higher = more binding, comparable within an allelic series).

Regarding ATAAGTGC, the binding signal is 13 upbm affinity estimate (log intensity, higher = more binding, comparable within an allelic series) with NKX2-5 [1]; 12.7 upbm affinity estimate (log intensity, higher = more binding, comparable within an allelic series) with NKX2-4 [2]; 13.1 upbm affinity estimate (log intensity, higher = more binding, comparable within an allelic series) with NKX2-4 [3]; 12.6 upbm affinity estimate (log intensity, higher = more binding, comparable within an allelic series) in the assay with NKX2-4 [4]; 12.2 upbm affinity estimate (log intensity, higher = more binding, comparable within an allelic series) with NKX2-6 [5]; 13.8 upbm affinity estimate (log intensity, higher = more binding, comparable within an allelic series) with NKX2-6 [6]. For the same sequence, the binding signal with NKX2-4 [7] was 13.3 upbm affinity estimate (log intensity, higher = more binding, comparable within an allelic series); with NKX2-6 [8], 11.4 upbm affinity estimate (log intensity, higher = more binding, comparable within an allelic series); in the assay with NKX3-2 [9] it was 12.9 upbm affinity estimate (log intensity, higher = more binding, comparable within an allelic series); with NKX2-5 [10] it was 12.9 upbm affinity estimate (log intensity, higher = more binding, comparable within an allelic series); in the assay with NKX3-2 [11], 13 upbm affinity estimate (log intensity, higher = more binding, comparable within an allelic series).

In the case of AATTAGCT, the binding signal with NKX2-5 [1] is 10.5 upbm affinity estimate (log intensity, higher = more binding, comparable within an allelic series); with VENTX [12], 11.7 upbm affinity estimate (log intensity, higher = more binding, comparable within an allelic series); with VENTX [13], 11.4 upbm affinity estimate (log intensity, higher = more binding, comparable within an allelic series); with ALX1 [14] it was 11.5 upbm affinity estimate (log intensity, higher = more binding, comparable within an allelic series); with ALX1 [15], 11.1 upbm affinity estimate (log intensity, higher = more binding, comparable within an allelic series); with ALX1 [16], 12.1 upbm affinity estimate (log intensity, higher = more binding, comparable within an allelic series). For the same sequence, the binding signal with NKX2-5 [10] is 10.6 upbm affinity estimate (log intensity, higher = more binding, comparable within an allelic series).

Take CGAACGCC: the binding signal is 8.62 upbm affinity estimate (log intensity, higher = more binding, comparable within an allelic series) in the assay with NKX2-5 [1]; 6.33 upbm affinity estimate (log intensity, higher = more binding, comparable within an allelic series) with ALX1 [14]; 6.32 upbm affinity estimate (log intensity, higher = more binding, comparable within an allelic series) with ALX1 [15]; 6.54 upbm affinity estimate (log intensity, higher = more binding, comparable within an allelic series) in the assay with ALX1 [16]; 8.69 upbm affinity estimate (log intensity, higher = more binding, comparable within an allelic series) with NKX2-5 [10].

With GCCACTTA, the binding signal is 13.3 upbm affinity estimate (log intensity, higher = more binding, comparable within an allelic series) in the assay with NKX2-5 [1]; 12.7 upbm affinity estimate (log intensity, higher = more binding, comparable within an allelic series) with NKX2-4 [2]; 13 upbm affinity estimate (log intensity, higher = more binding, comparable within an allelic series) with NKX2-4 [3]; 12.5 upbm affinity estimate (log intensity, higher = more binding, comparable within an allelic series) with NKX2-4 [4]; 12.2 upbm affinity estimate (log intensity, higher = more binding, comparable within an allelic series) with NKX2-6 [5]; 14 upbm affinity estimate (log intensity, higher = more binding, comparable within an allelic series) with NKX2-6 [6]. The binding signal with NKX2-4 [7] is 13.2 upbm affinity estimate (log intensity, higher = more binding, comparable within an allelic series); in the assay with HOXB9, 10 upbm affinity estimate (log intensity, higher = more binding, comparable within an allelic series); with NKX2-6 [8], 11.2 upbm affinity estimate (log intensity, higher = more binding, comparable within an allelic series); with NKX3-2 [9], 13.3 upbm affinity estimate (log intensity, higher = more binding, comparable within an allelic series); with NKX2-5 [10] it was 13.1 upbm affinity estimate (log intensity, higher = more binding, comparable within an allelic series); with NKX3-2 [11], 13.4 upbm affinity estimate (log intensity, higher = more binding, comparable within an allelic series).

In the case of CCGGAGCC, the binding signal with NKX2-5 [1] is 8.82 upbm affinity estimate (log intensity, higher = more binding, comparable within an allelic series); with NKX2-4 [2], 9.74 upbm affinity estimate (log intensity, higher = more binding, comparable within an allelic series); in the assay with NKX2-4 [3], 9.52 upbm affinity estimate (log intensity, higher = more binding, comparable within an allelic series); with NKX2-4 [4], 9.71 upbm affinity estimate (log intensity, higher = more binding, comparable within an allelic series); in the assay with NKX2-4 [7], 9.5 upbm affinity estimate (log intensity, higher = more binding, comparable within an allelic series); with NKX3-2 [9], 10.4 upbm affinity estimate (log intensity, higher = more binding, comparable within an allelic series). Further, the binding signal is 8.87 upbm affinity estimate (log intensity, higher = more binding, comparable within an allelic series) with NKX2-5 [10] and 10.4 upbm affinity estimate (log intensity, higher = more binding, comparable within an allelic series) with NKX3-2 [11].

Consider CCAGGCCG, for which the binding signal is 8.83 upbm affinity estimate (log intensity, higher = more binding, comparable within an allelic series) with NKX2-5 [1]; 9.57 upbm affinity estimate (log intensity, higher = more binding, comparable within an allelic series) with NKX2-4 [2]; 9.57 upbm affinity estimate (log intensity, higher = more binding, comparable within an allelic series) in the assay with NKX2-4 [3]; 9.56 upbm affinity estimate (log intensity, higher = more binding, comparable within an allelic series) with NKX2-4 [4]; 9.57 upbm affinity estimate (log intensity, higher = more binding, comparable within an allelic series) with NKX2-4 [7]; 8.78 upbm affinity estimate (log intensity, higher = more binding, comparable within an allelic series) with NKX2-5 [10].

The values are drawn from article PMC11006913.
